# PRMT1 inh – PRMT1 methyltransferase inhibitors, primary screen, biochemical, fluorescence polarization | recombinant PRMT1, activity-based probe fluorescence polarization | inhibition, % at 2.79 µM | 1.3% of 370,000 active | AID 652257, 2013;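 active means inhibition above about 21% made by adding two undisclosed values, limit read from the data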
# TLR4-MyD88 BLA – inhibitors of TLR4-MyD88 association in cells, primary screen, cell-based, HeLa CL3-4, BLA complementation, FRET ratio | Toll-like receptor 4 (Homo sapiens) + Myeloid differentiation primary response protein … | HeLa CL3-4 TLR4/MyD88 BLA complementation | inhibition, % at 8.4 µM | 0.18% of 200,000 active; in the data active means inhibition above about 25%;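 further: 0% = vehicle and 100% = reference inhibitor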
# TLR9-MyD88 inh – inhibitors of TLR9-MyD88 association in cells, primary screen, cell-based, CHO, BLA complementation, fluorescence | inhibition, % at 4.98 µM | CCF4 FRET ratio | AID 504734, 2011 | 0.21% of 340,000 active;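 active means inhibition above the mean over all tested compounds plus 3 SD, cut at about 21% in these data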;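 further: 0% = DMSO only wells and 100% = clavulanate BLA inhibitor control wells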
# ABHD5-PLIN5 inh – ABHD5-PLIN5 interaction inhibitors, primary screen, cell lysate, split luciferase complementation, luminescence. Split G. princeps luciferase complementation, 4 h. Perilipin-5 (Homo sapiens) + 1-acylglycerol-3-phosphate O-acyltransferase ABHD5 (Homo …. inhibition, % at 4 µM. AID 602281, 2012. 0.78% of 360,000 active;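 active means inhibition above the mean inhibition across every tested compound plus 3 SD, cut at about 22% in these data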;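 further: 0% = DMSO only wells and the 100% control is not disclosed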
# Target sequence (Q00G26 whole entry, looked up): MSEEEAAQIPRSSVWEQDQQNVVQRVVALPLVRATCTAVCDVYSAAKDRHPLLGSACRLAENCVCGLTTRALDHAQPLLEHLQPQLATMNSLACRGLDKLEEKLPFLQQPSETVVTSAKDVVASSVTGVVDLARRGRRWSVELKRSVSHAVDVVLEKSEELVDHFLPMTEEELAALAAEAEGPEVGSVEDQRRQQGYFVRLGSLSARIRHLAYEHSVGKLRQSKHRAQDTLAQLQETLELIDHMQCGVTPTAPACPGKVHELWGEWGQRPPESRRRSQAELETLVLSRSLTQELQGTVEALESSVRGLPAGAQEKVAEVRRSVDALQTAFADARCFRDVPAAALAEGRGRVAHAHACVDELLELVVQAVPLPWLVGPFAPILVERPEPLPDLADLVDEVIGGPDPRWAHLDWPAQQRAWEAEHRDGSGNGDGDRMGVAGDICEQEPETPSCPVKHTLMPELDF
# Target sequence (Q8WTS1 whole entry, looked up): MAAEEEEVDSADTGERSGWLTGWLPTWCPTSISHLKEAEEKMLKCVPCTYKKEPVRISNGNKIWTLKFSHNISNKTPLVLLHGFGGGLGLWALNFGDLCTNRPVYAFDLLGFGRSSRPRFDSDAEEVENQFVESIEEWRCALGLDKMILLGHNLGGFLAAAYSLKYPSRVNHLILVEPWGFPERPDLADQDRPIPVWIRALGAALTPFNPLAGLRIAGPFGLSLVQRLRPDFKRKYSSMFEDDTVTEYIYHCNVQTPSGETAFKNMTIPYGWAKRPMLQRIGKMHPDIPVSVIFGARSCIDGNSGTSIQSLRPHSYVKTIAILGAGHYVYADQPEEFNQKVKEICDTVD
# Granule exo inh – LAMP-1 surface exposure blockers, TALL-104 cells – cell-based, flow cytometry, MLPCN library, primary screen; inhibition, % at 10 µM; 0.66% of 360,000 active; TALL-104 LAMP-1 surface exposure; cells stimulated with thapsigargin and PMA; AID 651702, 2012;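 active means inhibition above about 55%, limit read from the data; inconclusive means no clear call, values can overlap the other calls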
# NOD2 RIPK2 PPI – NOD2-RIPK2 binding disruptors in cells, primary screen, fluorescence, CHO cells, BLA complementation; 0.38% of 360,000 active; CCF4 ratio; inhibition, % at 4.98 µM; Receptor-interacting serine/threonine-protein kinase 2 (Homo sapiens), O43353; in the data active means inhibition above about 21%;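 further: 0% = vehicle only and 100% = reference blocker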
# TLR9-MyD88 cf – TLR9-MyD88 association inhibitors, retest, confirmation, cell-based, CHO, BLA complementation, fluorescence, triplicate | shares compounds with TLR9-MyD88 inh | CCF4 FRET ratio | inhibition, % at 4.98 µM | 51% of 680 active | AID 540250, 2011;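 active means mean inhibition across three repeats above about 21% taken from the earlier screen, limit read from the data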;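 further: blue over green emission ratio reports constitutive TLR9 MyD88 association via BLA complementation; 0% = DMSO vehicle wells and 100% = clavulanate BLA inhibitor wells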
# BLA counter – beta-lactamase reporter inhibitors in CHO cells, artefact control for TLR9-MyD88 binding inhibitor project, cell-based, fluorescence. inhibition, % at 4.98 µM. AID 540251, 2011. shares compounds with TLR9-MyD88 inh. 7% of 680 active. CHO-BLA cells, CCF4 FRET ratio, BLA reporter;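 active means mean inhibition above a 50% cutoff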;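 further: counterscreen of TLR9-MyD88 hits on CMV-driven BLA in CHO-K1 cells; 0% = DMSO alone and 100% = clavulanate blocking BLA; higher means less blue over green ratio so more BLA blockade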
# TLR9 CHO cytotox – CHO cell viability loss – luminescence, single concentration, cytotoxicity control for TLR9-MyD88 binding inhibitor project; TLR9-MyD88 CHO cells cytotoxicity; inhibition, % at 4.98 µM; shares compounds with TLR9-MyD88 inh; 39% of 680 active; in the data active means inhibition above about 11%
# Numbers without * were called inactive; ? = inconclusive; · = no result given. Shown are actives, neighbours in structure and some others; about 2.6% of the full set was active somewhere.
SMILES,PRMT1 inh,TLR4-MyD88 BLA,TLR9-MyD88 inh,ABHD5-PLIN5 inh,Granule exo inh,NOD2 RIPK2 PPI,TLR9-MyD88 cf,BLA counter,TLR9 CHO cytotox
COc1ccccc1NS(=O)(=O)NC(=O)c1c(C)[nH]c2ccccc12,-4.1,·,21.5*,-5.9,-0.4,-6.4,-2.4,-3.7,2.7
Cc1ccc([C@H]2C[C@]34CN(Cc5ccccc5)S(=O)(=O)[C@H]3C[C@H]2O4)cc1,-2.2,·,·,·,·,·,·,·,·
COCCNC(=S)N(C)[C@H]1C[C@H]2c3[nH]c4cccc(-c5ccccc5)c4c3CCN2C(=O)[C@H]1[C@H](C)O,-1.8,·,·,·,·,·,·,·,·
CN(C)c1ccc(NC2=C(Cl)C(=O)c3ccccc3C2=O)cc1,9.8,-32.8,25.3*,1.7,28.2,7.6,22.5*,4.4,19.0*
COc1ccc(-c2cc(C(=O)NCc3ccco3)c3ccccc3n2)c(OC)c1,5.9,·,32.7*,2.8,-4.2,-4.1,1.2,-0.6,-1.6
CC(C)(C)c1cc(NC(=O)c2c(F)cccc2Cl)n(-c2ccccc2)n1,-0.7,·,22.8*,2.5,?,1.4,3.0,4.0,0.8
CC(=N/O)/C(C)=N\NC(=O)c1ccccn1,-4.1,7.3,53.5*,-0.4,-2.0,5.6,3.6,4.6,6.0
Cc1[nH]n(-c2ccccc2)c(=O)c1C=NCC1CCCO1 (configuration not stated),-5.7,-6.4,26.2*,-2.0,-0.2,-4.5,4.3,-1.1,2.2
O=C(Nc1cccc(Cl)c1)NN(c1ccccc1)C1CCS(=O)(=O)C1 (configuration not stated),-1.5,·,·,·,·,·,·,·,·
Cc1cc(NC(=O)CN2CCN(S(=O)(=O)c3ccc(Cl)cc3)CC2)no1,-2.1,15.4,0.3,3.5,-0.2,1.8,·,·,·
COc1ccc(C(=O)NCC(=O)N/N=C/C(C)=C/c2ccccc2)cc1OC,0.0,0.0,20.9*,4.2,-2.6,1.8,0.7,-2.3,-0.8
Oc1c(N=Nc2ccccn2)ccc2ccccc12,-2.8,13.0,23.6*,17.3,102.2*,15.2,15.2,1.7,98.7*
CC(=O)C1=C(C)N(Cc2ccc(Cl)cc2)C(=S)NC1c1ccc(Cl)cc1 (configuration not stated),3.0,·,·,·,·,·,·,·,·
Cc1ccc(C)c2nc3sc(C(=O)N4CCOCC4)c(N)c3cc12,9.3,-1.4,21.6*,1.4,-2.2,-1.2,4.7,-0.3,25.8*
O=[N+]([O-])c1ccccc1S(=O)(=O)Nc1ccc(S(=O)(=O)Nc2nccs2)cc1,2.0,·,3.7,-0.7,3.8,-6.5,·,·,·
CCOC(=O)[C@H]1[C@H]2COc3ccc(C)cc3[C@@H]2N2C(=O)CN(Cc3ccco3)C(=O)[C@@]12C,4.9,·,22.3*,3.4,6.2,3.4,3.9,0.7,-0.4
COc1cccc(C2C=C(c3ccc(Br)s3)Nc3ncnn32)c1OC (configuration not stated),·,20.9,27.4*,-2.9,-2.8,31.4*,5.1,4.9,2.4
Cn1c(O)c(/C=N/NC(=O)c2cc3ccccc3cc2O)c2ccccc21,3.2,·,30.9*,-3.5,82.9*,17.4,22.6*,16.1,25.3*
COC(=O)c1cc2c(c3c4ccccc4n(S(=O)(=O)c4ccc(C)cc4)c13)C(=O)N(C)C2,1.1,·,·,·,·,·,·,·,·
Cc1ccc(S(=O)(=O)c2ccc([N+](=O)[O-])o2)cc1,75.6*,·,44.3*,84.6*,49.8,93.0*,50.8*,18.7,98.8*
C=CCN1[C@@H](CC(C)C)COc2cccc(NCCCN3CCOCC3)c2S1(=O)=O,2.6,·,·,·,·,·,·,·,·
COC(=O)[C@]12C[C@H](CC(=O)NCc3cccs3)C(=O)N(Cc3ccccc3)C1=C[C@H](C(C)(C)C)O[C@@H]2C,-1.8,·,·,·,·,·,·,·,·
O=C(NCC1CCN(C(=O)C(=O)c2cccs2)CC1)c1ccc2ccccc2c1,-2.7,·,·,·,·,·,·,·,·
CCOC(=O)COc1ccc2c(C#N)c3ccccn3c2c1,2.1,14.8,25.8*,-6.5,-0.7,3.8,2.7,6.3,1.1
CC(=O)C1=C(C)N(Cc2ccc(F)cc2)C(=S)NC1c1cccc(F)c1 (configuration not stated),-1.4,·,·,·,·,·,·,·,·
SMILES,PRMT1 inh,TLR4-MyD88 BLA,TLR9-MyD88 inh,ABHD5-PLIN5 inh,Granule exo inh,NOD2 RIPK2 PPI,TLR9-MyD88 cf,BLA counter,TLR9 CHO cytotox
Cc1cc(=O)oc2cc(OCc3c(F)cccc3Cl)ccc12,-1.4,·,·,·,·,·,·,·,·
COc1cc(C(=O)NC2CCN(Cc3ccccc3)CC2)cc(Cl)c1OC,-4.3,·,25.7*,-7.2,19.7,5.6,4.5,3.8,4.6
CCCCN(CCCC)c1nc2ccccc2nc1C(C#N)C(=O)NCCCOC (configuration not stated),-1.6,19.4,40.0*,0.8,4.1,-7.9,8.8,12.6,5.7
COc1ccccc1C1C=C(c2ccc(C)cc2)Nc2nnnn21 (configuration not stated),0.1,-9.0,22.4*,-1.1,0.1,13.3,2.1,2.0,8.3
O=[N+]([O-])c1ccc(Sc2cc[n+]([O-])c3ccccc23)c([N+](=O)[O-])c1,-3.8,·,31.7*,-0.4,26.7,-0.8,23.5*,7.2,30.3*
Cc1ccc(S(=O)(=O)Nc2ccccc2-c2ccccc2NS(=O)(=O)c2ccc(C)cc2)cc1,3.9,3.7,2.7,-12.2,27.9,-0.5,·,·,·
O=C1C=C(N2CCOCC2)c2ccccc2C1=O,3.6,·,-1.8,-17.4,-11.5,-1.6,·,·,·
COc1ccc(S(=O)(=O)N2CCCCC2)cc1NC(=O)c1ccc([N+](=O)[O-])o1,1.5,9.0,22.2*,-0.4,14.6,10.1,3.0,5.6,22.1*
C[C@H](CO)N1C[C@H](C)[C@@H](CN(C)S(C)(=O)=O)OCc2cn(nn2)CCCC1=O,1.1,·,·,·,·,·,·,·,·
CCOc1ccc2nc(/N=C/c3nc(-c4ccc(Br)cc4)oc3O)sc2c1,-1.6,7.7,4.6,-2.5,4.6,4.5,·,·,·
CCOC(=O)c1sc2nc(CC(=O)OC)nc(NCC(=O)OC)c2c1C,3.5,7.9,-4.8,-3.3,-0.1,5.0,·,·,·
